From PubChem BioAssay
NS1 inh: blocks influenza NS1 protein function | Potency, µM (highest dose often 46.1 µM), for inactives: at the highest dose activity, positive = more growth | 270,000 compounds, 0.4% hits | AID 2326; calls by dose curve; further: potency means the concentration at half of the fitted maximal effect; actives are rising curves; nearly all actives have a fitted effect of over 50% in size
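Growth recovery, yeast-based: influenza A NS1 expressed in S. cerevisiae causes slow growth, and suppressors are detected by OD600. The parent strain without NS1 is used as positive control.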
Pf growth 96h: P. falciparum growth inhibition at 96 hours; AID 504834; P. falciparum luciferase reporter growth, 96 h; 320,000 compounds, 6.9% hits; Potency, µM (highest dose often 28.7 µM), without a hit: top-dose activity change, negative = inhibition, actives largely listed as inhibitors; further: potency means the concentration at half of the fitted maximal effect; on the % scale 0 is the no-effect control and ±100 the full control effect
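Luminescence readout: decreased luciferase signal marks inhibited growth of reporter-expressing P. falciparum in infected red cells (2% hematocrit, 0.05% parasitemia final), exposed to compound two generations (96 h, 37 C, 5% CO2).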
Cycloheximide cs: affects cycloheximide protein synthesis inhibition readout, counter-screen | max response, % | 300,000 compounds, 12% hits | cell reporter, cycloheximide protein synthesis inhibition counterscreen; in the data active means max response mostly above about 13%, no sharp cut-off; inactive means mostly below about 14%; further: read at 38.3 µM for the half of the compounds with a filed dose; 0% is about no effect
Shiga toxin inh: Shiga toxin inhibition. 290,000 compounds, 9.2% hits. Vero cells, Shiga toxin protein synthesis inhibition reporter. AID 2315. inhibition, % at 38.7 µM; in the data active means inhibition mostly above about 28%, no sharp cut-off; inactive means mostly below about 43%; further: 0% is about no effect
Pf growth 48h: inhibits P. falciparum growth in the first generation, 48 h; P. falciparum luciferase growth in erythrocytes, 48 h; 310,000 compounds, 5.9% hits; Potency, µM (doses to about 28.7 µM), for the others: top-dose activity change, negative = inhibition, usual class: inhibitors; AID 504832; further: potency means the concentration at half of the fitted maximal effect; on the % scale 0 is the no-effect control and ±100 the full control effect
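Here the parasites carry a stable luciferase gene and grow inside erythrocytes in Albumax-based RPMI medium with compound for one erythrocytic cycle. Activity is scored as loss of luminescent signal.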
* = called active by the depositor; ? = inconclusive; / = no result given; [ ] = dose if it differs, or a comment. Shown are actives, neighbours in structure and some others; about 21% of the full set was active somewhere. Unless noted, the call rests on the fitted dose curve; in most records, active means well fitted inhibition curve with a large enough effect; inconclusive means small, poorly fitted or top-dose-only effect, or another doubt; inactive means no such curve, though single readings can be large or run the other way.

SMILES | NS1 inh | Pf growth 96h | Cycloheximide cs | Shiga toxin inh | Pf growth 48h
Cc1noc(C)c1CN(C(=S)NC1CC1)c1ccccc1 | -0.9% | 18.7% | 0.9 | -2.7 | -2.3%
COc1ccc(/C=C/C(=O)OC2CCCN(C)C2)cc1 (stereo unspecified) | 7.3% | ? | 25.7* | 47.8* | 16.8%
COc1ccc2nc(NC(=O)c3ccccc3O)sc2c1 | -37.7% | 2.9% | 57.6* | 63.1* | 0.0%[0.00184 µM]
Cc1ccc(OCC(=O)N/N=C/c2cn(C)c3ccccc23)cc1 | -37.9% | -5.6% | -0.3 | -10.0 | 8.3%
Cc1cc(C)n(-c2ccc(C(=O)N3CCN(S(=O)(=O)c4ccc(C(C)C)cc4)CC3)cc2)n1 | / | ? | / | / | 11.7µM*
O=C(O)/C=C/C(=O)NNC(=O)c1cccc(Br)c1 | -3.5% | 19.7% | 25.0* | 38.6* | 19.9%
COc1cccc(NC(=O)CSc2ccc3nnc(CCNC(=O)c4ccccc4)n3n2)c1 | -9.1% | 10.4µM* | 9.9 | -8.4 | -23.5%
COc1ccc2oc(=O)c(N3C(=O)c4ccccc4C3=O)cc2c1 | 5.7% | 33.7% | -3.0 | 15.2 | 68.7%
O=C1/C(=C/c2ccsc2)N2CCC1CC2 | 9.6% | ? | 4.0 | -6.2 | ?
CCN(CC)c1nc(N)c2c(N)nc3c(c2c1C#N)CC(c1ccccc1)O3 (stereo unspecified) | -12.7% | / | -2.5 | -5.7 | 2.33µM*
Cc1ccc(NC(=O)c2ccccc2SCC(=O)N2CCCC2)cc1S(=O)(=O)N(C)C | -1.7% | 6.57µM* | 1.8 | 3.7 | ?
CCCN1CCN(CCCNC(=O)c2cc3c(s2)-c2ccccc2OC3)CC1 | -8.9% | ? | 2.2 | -2.1 | ?
COC(=O)c1ccc(N2CCN(C)CC2)c([N+](=O)[O-])c1 | / | 20.5% | -1.6 | 33.4 | 63.7%
Cc1ccc(S(=O)(=O)N2CCN(C(=O)COC(=O)c3ccc(O)cc3)CC2)c(C)c1 | / | ? | / | / | -42.6%
CCC(=O)N1CN(S(=O)(=O)c2ccc(C)cc2)CC1C (stereo unspecified) | -3.2% | ? | -1.0 | -5.3 | 21.5%
Cc1ccc(C(=O)Nc2nnc(C)s2)o1 | -3.2% | 10.7% | 9.9 | -3.4 | /
O=[N+]([O-])c1cccc(-n2nnnc2CNCc2ccccc2)c1 | -4.1% | -22.9% | -2.8 | -12.4 | 27.9%
CN1CCN(NC(=O)Nc2cc(Cl)cc(Cl)c2)CC1 | -3.2% | 43.8% | -0.9 | -3.7 | -10.4%
Cc1cc2cc(CCNC(=O)c3ccc(S(=O)(=O)N4CCCC4)cc3)c(=O)[nH]c2cc1C | 19.4% | ? | -0.5 | 13.2 | 9.28µM*
Cc1ccccc1Nc1nc(N)nc(COC(=O)CCNS(=O)(=O)c2ccccc2)n1 | / | ? | / | / | 11.7µM*
COc1ccc(NC(=O)NCCN2C(=O)C3C4C=CC(C4)C3C2=O)cc1 (stereo unspecified) | 4.7% | 11.7µM* | 32.1* | 59.6* | 93.9%
O=C1Nc2ccccc2Oc2cc(Oc3ccccc3)ccc21 | / | -3.6% | / | / | ?
Nc1nnc(-c2cc3ccccc3oc2=O)s1 | / | / | 44.3* | 152.4* | 2.6%
CCOC(=O)c1cnn(-c2ccc(C)cc2)c1N | 0.1% | 106.0% | 32.8* | 74.9* | /
Cc1ccc(C)c(N=Cc2cc3c(cc2[N+](=O)[O-])OCO3)c1 | / | 0.0415µM* | 5.6 | -8.0 | ?
SMILES | NS1 inh | Pf growth 96h | Cycloheximide cs | Shiga toxin inh | Pf growth 48h
O=S(=O)(Nc1ccc(S(=O)(=O)Nc2nccs2)cc1)c1ccc2c(c1)OCCO2 | 2.9% | / | -3.9 | -23.0 | 3.6%
CC(C)C(=O)Nc1sc2c(c1C#N)CCCCC2 | -6.4% | 21.2% | 23.8* | 61.8* | 24.8%
O=C(CCNS(=O)(=O)c1ccc(Br)cc1)NCc1ccc(Cl)cc1 | -0.4% | -27.2% | 11.2 | -4.5 | 16.6%
O=C(Nc1cccc(C(F)(F)F)c1)Oc1ccc(Cl)c2cccnc12 | -77.3% | 2.33µM* | 26.9 | 20.7 | 2.62µM*
Cc1ccc2cc(C(c3nnnn3Cc3ccccc3)N3CCN(c4ccccc4)CC3)c(=O)[nH]c2c1 (stereo unspecified) | 4.9% | 7.9% | -5.1 | -20.6 | 5.86µM*
O=C(CSc1nnc(COc2ccc3c(c2)CCCC3)o1)Nc1ccc(F)cc1 | 1.1% | -25.2% | 14.0 | 15.1 | -3.5%
O=C(Nc1cnn(Cc2ccc(F)cc2)c1)c1cnn2c(C(F)F)cc(-c3ccccc3)nc12 | -5.6% | ? | 6.3 | -1.1 | ?
COc1cc(OC)cc(N(C(=O)C2COc3ccccc3O2)C(C(=O)NC2CCCCC2)c2ccc(O)cc2)c1 (stereo unspecified) | 13.0% | 7.38µM* | -0.8 | -3.3 | 13.1µM*
CCNC(=O)CC1C(=O)N(c2ccccc2)C(=O)N1CCc1ccc(OC)cc1 (stereo unspecified) | -2.5% | 11.7µM* | 1.5 | 22.2 | 27.5%
